In the library only some 19% were active in any assay of this set; here they are far more common.
Pf growth 96h: P. falciparum growth inhibition at 96 hour, primary screen for plastid delayed-death inhibitors. P. falciparum luciferase reporter growth, 96 h. Potency, µM (titrated, usually from 28.7 µM), for the others: at the highest dose activity change, negative = inhibition, actives largely listed as inhibitors. 6.9% of 320,000 active. AID 504834; note: potency is the fitted concentration of half-maximal effect; % is set by controls: 0 for no effect and ±100 for the full control effect
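Cell-based qHTS: luciferase-tagged P. falciparum in erythrocytes (2% hematocrit, 0.05% parasitemia final) incubated with compounds for 96 hours, 37 C, 5% CO2; luciferase detection reagent then added and luminescence measured.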
CHX counter: affects cycloheximide protein synthesis inhibition readout, counter-screen; 12% of 300,000 active; max response, %; cell reporter, cycloheximide protein synthesis inhibition counterscreen; in the data active = max response mostly above about 13%, no sharp cut-off; inactive = mostly below about 14%; note: read at 38.3 µM for the half of the compounds with a filed dose; 0% is about no effect
Shiga inhibitor: inhibitors of Shiga toxin in Vero cells | 9.2% of 290,000 active | Vero cells, Shiga toxin protein synthesis inhibition reporter | inhibition, % at 38.7 µM | AID 2315; in the data active = inhibition mostly above about 28%, no sharp cut-off; inactive = mostly below about 43%; note: 0% is about no effect
Pf growth 48h: P. falciparum growth inhibition at 48 hours (one generation) | Potency, µM (top dose mostly 28.7 µM), without a hit: at the top dose activity change, negative = inhibition, usual class: inhibitors | P. falciparum luciferase growth in erythrocytes, 48 h | 5.9% of 310,000 active | AID 504832; note: potency is the fitted concentration of half-maximal effect; % is set by controls: 0 for no effect and ±100 for the full control effect
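First compound was added to culture medium, then infected red cells at 0.1% parasitemia and 2% hematocrit (final). After incubation at 37 C under 5% CO2, luciferase detection reagent was dispensed and light output recorded.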
Lassa entry inh: blocks Lassa virus binding to or entry into cells. Lassa virus pseudotype entry inhibition, cell reporter. Potency, µM (series often up to 37.9 µM), for the others: at the top dose activity change, negative = inhibition, actives largely listed as inhibitors. 1.2% of 300,000 active. AID 540256; calls by dose curve; tested in HEK293 cells; note: potency is the fitted concentration of half-maximal effect; % is set by controls: 0 for no effect and ±100 for the full control effect; nearly all actives have a fitted effect of over 50% in size
Marburg entry inh: Marburg virus entry inhibition. Marburg virus pseudotyped entry inhibition, cell reporter. Potency, µM (series often up to 37.8 µM), without a hit: at the top dose activity change, negative = inhibition, actives largely listed as inhibitors. 1.8% of 300,000 active. AID 540276; calls by dose curve; tested in HEK293 cells; note: potency is the fitted concentration of half-maximal effect; % is set by controls: 0 for no effect and ±100 for the full control effect
* hit, by the source's call; [ ] = dose if it differs, or a comment. Unless noted, calls come from the whole dose curve; as a rule, active = well fitted inhibition curve with a large enough effect; inconclusive = small, poorly fitted or top-dose-only effect, or another doubt; inactive = no such curve, though single readings can be large or run the other way.

CN(C)/C=C(/C(=O)c1ccc(Cl)cc1)S(C)(=O)=O was read as Pf growth 96h 19%, CHX counter -2, Shiga inhibitor -7, Pf growth 48h -3%, Lassa entry inh -5% and Marburg entry inh inconclusive.
O=C(N/N=C/c1cccc2ccccc12)c1cc2ccccc2o1 was read as Pf growth 96h 26%, CHX counter 12, Shiga inhibitor 6 and Pf growth 48h 58%.
Screening O=C(CN1C(=O)CSc2ccccc21)Nc1ccc2c(c1)OCCO2 returned Pf growth 96h 24%, CHX counter 29*, Shiga inhibitor 54, Lassa entry inh -2% and Marburg entry inh 2%.
`CCc1ccccc1NC(=O)c1cc(C2CC2)on1` gave Pf growth 96h 1%, CHX counter 11* and Shiga inhibitor 47.
COc1ccc(-c2nnc(SCC(=O)N3CCCc4ccccc43)o2)cc1OC was read as Pf growth 96h 12µM*, CHX counter -5, Shiga inhibitor 8, Pf growth 48h -8%, Lassa entry inh -21% and Marburg entry inh inconclusive.
`CC(C)CNC(=O)COCc1cc(-c2ccc3c(c2)OCO3)on1` gave Pf growth 96h -38%, CHX counter 38*, Shiga inhibitor 100*, Pf growth 48h 32%, Lassa entry inh inconclusive and Marburg entry inh 5%.
`COC(=O)c1ccc2c(=O)n(CCCCCC(=O)NCc3ccc4c(c3)OCO4)c(=O)[nH]c2c1` gave Pf growth 96h inconclusive, CHX counter 4, Shiga inhibitor -13, Lassa entry inh -4% and Marburg entry inh 5%.
CN1C(=O)C(=Cc2cn(CC(=O)N3CCCC3)c3ccccc23)C(=O)N(C)C1=O was read as Pf growth 96h 3%, CHX counter -3, Shiga inhibitor -6, Pf growth 48h 7%, Lassa entry inh 1%[46.1 µM] and Marburg entry inh 1%[46.1 µM].
For CCOCC(=O)Nc1nc2ccc(OC)cc2s1 the results were CHX counter 53*, Shiga inhibitor 67*, Pf growth 48h 214%, Lassa entry inh inconclusive and Marburg entry inh inconclusive.
`Cc1nc2c(-c3ccc(Cl)cc3)cnn2c2c1CCC2` gave Pf growth 96h 129%, CHX counter 35*, Shiga inhibitor 68*, Pf growth 48h 394%, Lassa entry inh inconclusive and Marburg entry inh 23%[46.1 µM].
For FC(F)(F)c1ccc2c(c1)nc1n2CCCC1 the results were Pf growth 96h 35%, CHX counter 22*, Shiga inhibitor 13, Pf growth 48h inconclusive, Lassa entry inh 0% and Marburg entry inh -2%.
Screening COc1ccc(C(=O)Cn2nnc(-c3ccccc3F)n2)cc1 returned Pf growth 96h 46%, CHX counter 12*, Shiga inhibitor 3, Pf growth 48h 33%, Lassa entry inh -5% and Marburg entry inh 2%.
Screening Nc1c(C(=O)Nc2ccc3c(c2)OCCO3)nnn1Cc1ccc(F)cc1 returned Pf growth 96h 98%, Pf growth 48h 59%, Lassa entry inh -21% and Marburg entry inh 16%.
Screening COc1cc2nc(N3CCN(C(=O)OCc4ccccc4)C(C(=O)NC(C)(C)C)C3)nc(N)c2cc1OC (centres undefined) returned Lassa entry inh inconclusive and Marburg entry inh 11µM*.
`O=C(CN(C1CCCCC1)C1CCCCC1)N1CCc2ccccc2C1` gave Pf growth 96h 13µM*, CHX counter 1, Shiga inhibitor 3, Lassa entry inh inconclusive and Marburg entry inh inconclusive.
Screening C=CCn1c(O)c(C=Nc2c(C)n(C)n(-c3ccccc3)c2=O)c(=O)[nH]c1=O returned Pf growth 96h 25%, CHX counter -2, Shiga inhibitor 5 and Pf growth 48h 12%.
Screening CC1(c2ccc(NC(=O)c3ccccc3F)cc2)CC1(Cl)Cl (centres undefined) returned Pf growth 96h 9%, CHX counter 35* and Pf growth 48h 92%.
`N#Cc1c(N2CCCC2)nsc1-c1ccccc1` gave Pf growth 96h 69%, CHX counter 52*, Shiga inhibitor 102* and Pf growth 48h 56%.
`CC1C/C(=N/Nc2nc3ccccc3[nH]2)CC(C)(C)C1` (centres undefined) gave Pf growth 96h 2.1µM*, CHX counter 33*, Shiga inhibitor 69*, Pf growth 48h 3.7µM*, Lassa entry inh inconclusive and Marburg entry inh inconclusive.
O=C(CSc1nnc(-c2cccs2)n1-c1ccccc1)N1CCCc2ccccc21 was read as CHX counter -2, Shiga inhibitor -11, Lassa entry inh inconclusive and Marburg entry inh 12µM*.
`O=C(NCc1ccccc1)c1cnsn1` gave Pf growth 96h 1.3µM*, CHX counter 5, Shiga inhibitor -8, Pf growth 48h -15%, Lassa entry inh 0% and Marburg entry inh -2%.
Screening CCOC(=O)c1cc(-c2ccccc2)sc1NC(=O)CC(C)C returned Pf growth 96h 7.4µM*, CHX counter -5, Shiga inhibitor -15, Pf growth 48h inconclusive, Lassa entry inh -22% and Marburg entry inh -3%.
For CC1(C)Oc2ccc3ccc(=O)oc3c2/C(=C/Nc2ccccc2)C1=O the results were Pf growth 96h -8%, CHX counter -3, Shiga inhibitor -12, Lassa entry inh -27% and Marburg entry inh -18%.
`CC(SC1CCCC1)C(=O)Nc1ccnn1C(C)C` (centres undefined) gave Pf growth 96h 25%, CHX counter -2, Shiga inhibitor 6, Pf growth 48h -15%, Lassa entry inh -6% and Marburg entry inh 22%.
For OC(CNCc1cccnc1)COc1ccc2ccccc2c1 (centres undefined) the results were Pf growth 96h 41%, CHX counter 1, Shiga inhibitor 18, Pf growth 48h 6%, Lassa entry inh 0%[46.1 µM] and Marburg entry inh 26%[46.1 µM].
Screening CSc1ccc(C(=S)N2CCN(Cc3ccccc3)CC2)cc1 returned Pf growth 96h inconclusive, CHX counter -2, Shiga inhibitor -3, Lassa entry inh 16µM* and Marburg entry inh -5%.
`Nc1ccc(Nc2nc(-c3cccs3)cs2)cc1` gave Pf growth 96h 44%, CHX counter -1, Shiga inhibitor 8, Pf growth 48h inconclusive, Lassa entry inh inconclusive and Marburg entry inh 19%[46.1 µM].
Screening CCC(=O)Nc1nnc(CCc2ccccc2)s1 returned Pf growth 96h -17%, CHX counter 13*, Shiga inhibitor 22, Pf growth 48h 24%, Lassa entry inh 9% and Marburg entry inh 3%.
Screening Fc1ccc(NC(=S)Nc2cccnc2)cc1 returned Pf growth 96h 0%, CHX counter 10, Shiga inhibitor -4, Pf growth 48h 11%, Lassa entry inh -19%[46.1 µM] and Marburg entry inh 8%[46.1 µM].

High-throughput results as filed in PubChem BioAssay.
